# In PubChem BioAssay (Tox21):
# Results filed as inconclusive are left out. Activity calls are given as the source filed them. Calls come from the whole dose curve; as a rule, active = well fitted activation curve with a large enough effect in the repeat runs; inconclusive = weak or mixed curves; inactive = flat fitted curve, though single readings scatter.
# Experiment: A CellTox Green Cytotoxicity Assay to monitor cytotoxicity in HepG2 cells - 16 hour (AID 1224876); note: nearly all actives have a fitted effect of over 45% in size
# Conditions: CellTox Green fluorescence; series mostly up to 76.8 µM; cytotoxicity increase: at the top concentration
# From the text: National Center for Advancing Translational Sciences [NCATS]
# NIH Chemical Genomics Center [NCGC]
# U.S. Environmental Protection Agency [EPA]
# National Institutes of Environmental Health Sciences [NIEHS]
# National Toxicology Program [NTP]
# Cell-based models are critical for drug discovery. Determining the natural cytotoxic effects resulting from test compounds is an essential research activity. A CellTox Green Cytotoxicity Assay to monitor cytotoxicity in real time of continues cell culture during 40 hours of the compound treatment was used to screen Tox21 10K library compounds in HepG2 cells. CellTox Green Cytotoxicity Assay is a nonlytic, homogeneous, biofluorescent method to measure cytotoxicity in cell culture after experimental manipulation. The assay system uses a proprietary asymmetric cyanine dye that is excluded from viable cells but preferentially stains the dead cell's DNA. […] Viable cells produce no appreciable increases in fluorescence. Therefore, the fluorescence signal produced by the binding interaction with dead cell DNA is proportional to cytotoxicity.
# The mixture of HepG2 cell suspension and reagents were dispensed at 600cells/6 ul/well in 1536-well tissue culture treated black solid bottom plates using a Multidrop dispenser. After the assay plates were incubated at a 37 C/5% CO2 incubator for 5 hours, 23 nL of compounds dissolved in DMSO, positive and negative controls was transferred to the assay plate by a pintool work station. The plates were incubated at 37 C for 40 hours. The fluorescence intensity were measured at 0h, 8h, 16h, 24h, 32h and 40h time points using ViewLux plate reader during compound treatment.
# % is set by controls: 0 for no effect and ±100 for the full control effect; potency is the fitted concentration of half-maximal effect.
SMILES,cytotoxicity increase,Potency
Clc1nc(Cl)nc(Nc2ccccc2Cl)n1,1.03% (inactive),–
C1CN2CCC1CC2,1.79% [at 35.3 µM] (inactive),–
CNC(=O)NC(O)C(Cl)(Cl)Cl (stereo not given),19.9% [at 35.3 µM] (inactive),–
CN(CCO)CCO,-0.123% (inactive),–
Cc1cccc2sc3nncn3c12,22.6% (inactive),–
Cc1cc(OC(=O)N(C)C)nn1C(=O)N(C)C,-13.2% (inactive),–
CCOC(=O)C(Cl)Cc1cc(-n2nc(C)n(C(F)F)c2=O)c(F)cc1Cl (stereo not given),-9.41% (inactive),–
CCCN1CCC[C@@H]2Cc3nc(N)ncc3C[C@H]21,–,21.3 µM (active)
CC(O)CCl (stereo not given),2.02% (inactive),–
CCOP(=S)(OCC)Oc1ccc(Cl)cc1Cl,6.68% (inactive),–
CC(Cc1ccccc1)NCCCCl (stereo not given),0.598% [at 35.3 µM] (inactive),–
O=C(Cl)c1ccccc1,3.17% (inactive),–
O=C1CCCCC1Cl (stereo not given),-3.48% (inactive),–
C[C@H](CN1CCOCC1)C(C(=O)N1CCCC1)(c1ccccc1)c1ccccc1,13.5% (inactive),–
CC(C)(C)C(=O)C(Cl)Cl,-10.1% (inactive),–
C=C1C[C@@H]2[C@H](CC[C@]3(C)C(=O)CC[C@@H]23)[C@@]2(C)C=CC(=O)C=C12,-1.96% [at 35.3 µM] (inactive),–
COP(=O)(OC)O/C(C)=C/C(=O)N(C)C,-12.2% (inactive),–
CC(C)(C1CCC(O)CC1)C1CCC(O)CC1 (stereo not given),23.2% (inactive),–
CN(C)CCN(C)C,-0.25% (inactive),–
ClCCCCCCCl,-9.91% (inactive),–

SMILES,cytotoxicity increase,Potency
CN(C)C(=O)Oc1cc(OC(=O)N(C)C)cc(C(O)CNC(C)(C)C)c1 (stereo not given),-0.458% [at 35.3 µM] (inactive),–
ClC(Cl)(Cl)Cl,1.19% (inactive),–
Nc1c(Cl)c(F)nc(OCC(=O)O)c1Cl,-1.26% (inactive),–
CCCOc1nn(C(=O)NS(=O)(=O)c2ccccc2C(=O)OC)c(=O)n1C,0.206% (inactive),–
C=CCN1CC[C@]23CCCC[C@H]2[C@H]1Cc1ccc(O)cc13,-18.7% [at 35.3 µM] (inactive),–
CCOP(=O)(CN(CCO)CCO)OCC,-4.71% (inactive),–
ClCCN1CCCC1,-6.55% [at 35.3 µM] (inactive),–
O=C(NC(O)C(Cl)(Cl)Cl)NC(O)C(Cl)(Cl)Cl (stereo not given),-0.0263% [at 35.3 µM] (inactive),–
CN1C(=O)COc2c(C(=O)NC3CN4CCC3CC4)cc(Cl)cc21 (stereo not given),-10.9% [at 35.3 µM] (inactive),–
NC(=O)CS(=O)C(c1ccccc1)c1ccccc1 (stereo not given),-10.6% [at 35.3 µM] (inactive),–
CCC1(c2cccc(O)c2)CCCCN(C)C1 (stereo not given),-1.15% [at 35.3 µM] (inactive),–
Cc1ccc(S(=O)(=O)N[C@@H](CCCCN)C(=O)CCl)cc1,-0.224% [at 35.3 µM] (inactive),–
CCOC1Oc2ccc(OS(C)(=O)=O)cc2C1(C)C (stereo not given),4.82% (inactive),–
CCOC(=O)CC(SP(=S)(OC)OC)C(=O)OCC (stereo not given),–,inactive
COP(=O)(O)OC,0.718% (inactive),–
S=C=S,9.54% (inactive),–
CCC(C)(C#N)N=NC(C)(C#N)CC (stereo not given),-23.6% (inactive),–
COC(=O)c1ccc(CBr)cc1,-0.673% (inactive),–
CCOC(=O)COc1ccc(Cl)cc1Cl,-2.14% (inactive),–
O=C1CC(=O)NC(=O)N1,-1.37% (inactive),–
